Test results: the supplement of paper PMC6555819

Assays:
Assay in all cases: PBM binding z-score (relative to random genomic background probes); higher = stronger binding; sequences stand for … in GC…GCGATTGACAGCGTAGAATGAAGG
[1] = tested on: FXR:RXRa (NR concentration 270 nM, RXRa partner concentration 90 nM)
Method in brief: (§1)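 Scanned fluorescence from custom Agilent 4×180K protein-binding microarrays was regression-normalized. Binding z-scores use random background probes as reference. Ligand-free nuclear receptor dimers were incubated on the arrays for 1 h and detected with antibodies against each partner (one per run).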

[2] = tested on: LXRa:RXRa (NR concentration 270 nM, RXRa partner concentration 90 nM)
Method in brief: as §1

[3] = tested on: LXRa homodimer (NR concentration 270 nM)
Method in brief: as §1

[4] = tested on: LXRb:RXRa (NR concentration 270 nM, RXRa partner concentration 90 nM)
Method in brief: as §1

[5] = tested on: LXRb homodimer (NR concentration 270 nM)
Method in brief: as §1

[6] = tested on: PPARa:RXRa (NR concentration 270 nM, RXRa partner concentration 90 nM)
Method in brief: as §1

[7] = tested on: PPARg:RXRa (NR concentration 180 nM, RXRa partner concentration 90 nM)
Method in brief: as §1

[8] = tested on: PPARg:RXRa 270nM:90nM, anti-RXR (NR concentration 270 nM, RXRa partner concentration 90 nM)
Method in brief: as §1

[9] = tested on: PPARg:RXRa 30nM:10nM, anti-RXR (NR concentration 30 nM, RXRa partner concentration 10 nM)
Method in brief: as §1

[10] = tested on: PPARg:RXRa 90nM:30nM, anti-RXR (NR concentration 90 nM, RXRa partner concentration 30 nM)
Method in brief: as §1

[11] = tested on: PPARg:RXRa DBDmut IVT, anti-RXR (DBD mutation: RXRa K156A/R161A, NR concentration 270 nM, RXRa partner concentration 90 nM)
Method in brief: as §1

[12] = tested on: PPARg:RXRa IVT, anti-PPARg (NR concentration 270 nM, RXRa partner concentration 90 nM)
Method in brief: as §1

[13] = tested on: PPARg DBDmut:RXRa IVT, anti-PPARg (DBD mutation: PPARg1 K132A/R137A, NR concentration 270 nM, RXRa partner concentration 90 nM)
Method in brief: as §1

[14] = tested on: PPARg DBDmut IVT, anti-PPARg (DBD mutation: PPARg1 K132A/R137A, NR concentration 270 nM)
Method in brief: as §1

[15] = tested on: PPARg homodimer (NR concentration 180 nM)
Method in brief: as §1

[16] = tested on: PXR:RXRa (NR concentration 270 nM, RXRa partner concentration 90 nM)
Method in brief: as §1

[17] = tested on: PXR homodimer (NR concentration 270 nM)
Method in brief: as §1

[18] = tested on: RARa:RXR (NR concentration 270 nM, RXRa partner concentration 90 nM)
Method in brief: as §1

[19] = tested on: RARa homodimer (NR concentration 270 nM)
Method in brief: as §1

[20] = tested on: RARb:RXRa (NR concentration 270 nM, RXRa partner concentration 90 nM)
Method in brief: as §1

| Sequence | PBM binding z-score [1] | PBM binding z-score [2] | PBM binding z-score [3] | PBM binding z-score [4] | PBM binding z-score [5] | PBM binding z-score [6] | PBM binding z-score [7] | PBM binding z-score [8] | PBM binding z-score [9] | PBM binding z-score [10] | PBM binding z-score [11] | PBM binding z-score [12] | PBM binding z-score [13] | PBM binding z-score [14] | PBM binding z-score [15] | PBM binding z-score [16] | PBM binding z-score [17] | PBM binding z-score [18] | PBM binding z-score [19] | PBM binding z-score [20] |
| --- | --- | --- | --- | --- | --- | --- | --- | --- | --- | --- | --- | --- | --- | --- | --- | --- | --- | --- | --- | --- |
| ACAGACAGGTGAGTGAAGGCAACTCAGCTGGACG | -0.0161 | -0.412 | -0.593 | -0.733 | -0.607 | -0.0544 | 0.543 | -0.0793 | -0.458 | -0.591 | 0.534 | 0.283 | 0.108 | -0.0836 | -0.372 | -0.299 | -0.329 | -0.0789 | -0.354 | 0.403 |
| AGAATTAGGTTACCAAAGATCAGGGAAACGCTTG | 0.207 | 4.78 | 0.162 | 1.15 | -0.0791 | 2.9 | 3.46 | 3.45 | 1.37 | 2.53 | 6.61 | 6.16 | 1.54 | 0.973 | 1.54 | 0.000566 | 0.073 | 0.336 | 1 | 1.25 |
| GACACAGGGTCAAGGCCAGAGTACGCGTATTGAT | 6.96 | 4.02 | -0.483 | 3.38 | -0.662 | 5.47 | 5.53 | 5.57 | 1.65 | 4.01 | 2.25 | 3.61 | 0.42 | -0.363 | 1.5 | 3.91 | 0.315 | 4.77 | 0.257 | 4.41 |
| CAAACTAGGTCATCCAGGACAGTGAATACATTGA | 4.46 | 3.23 | 1.22 | 2.51 | 0.932 | 5.12 | 8.08 | 6.82 | 4.42 | 6.36 | 8.23 | 8.47 | 4.2 | 2.88 | 2.69 | 2.23 | 1.49 | 2.85 | 1.49 | 3.84 |
| TAGCCTAGGTAATGCGGGCCAGTATAGTGTCGGC | -1.49 | -1.07 | -0.66 | -1.17 | -1.38 | -0.346 | 0.000474 | -0.669 | -0.676 | -0.655 | 0.0726 | 0.795 | -0.707 | -0.721 | -1.01 | -0.858 | -1.13 | -0.925 | -1.12 | -0.447 |
| TCTATTAGTTGATCAGGGCAACCGAAACAGCGGA | 0.646 | 0.456 | 0.302 | 0.505 | 0.641 | 0.282 | 0.218 | 2.02 | 3.78 | 2.67 | 2.16 | 0.972 | 0.672 | 0.797 | 0.546 | 0.5 | 0.292 | 0.362 | 0.492 | 0.954 |
| GGAACGAGAGCAAAGTTGATAGCATCTGTCGACG | -0.381 | -0.564 | -0.809 | -0.767 | -1.1 | 2.02 | 3.1 | 4.59 | 3.13 | 5.43 | 0.164 | 0.909 | -1.31 | -0.755 | -0.156 | -0.47 | -0.418 | -0.331 | -1.16 | -0.296 |
